According to ChEMBL document CHEMBL1157539, “Thousands of chemical starting points for antimalarial lead identification” (Nature, 2010):

Test system: HepG2
Assay: GSK_TCMDC: Percent inhibition of human HepG2 cell line. Test compounds present at 10uM.
Assay type: functional

| Structure (SMILES) | Inhibition |
| --- | --- |
| O=C(C1CC1c1ccccc1)N(Cc1ccc(-c2ccc(CNCCc3ccccc3)cc2)cc1)C1CCNCC1.O=C(O)C(F)(F)F (stereo unspecified) | 36% |
| c1ccc(-c2[nH]c3ccccc3c2CN2CCC(N3CCCCC3)CC2)nc1 | 13% |
| Cl.O=C(NCCCCN1CCC(c2ccc3c(c2OCCO)CCCC3)CC1)c1ccc2oc(-c3ccc(C(F)(F)F)cc3)cc2c1 | 54% |
| O=C(Nc1ccc(OC2CCN(Cc3ccsc3)C2)c(Cl)c1)c1ccsc1.O=C(O)C(F)(F)F (stereo unspecified) | 4% |
| CCOc1ccc(-c2nc(NC(=O)Cc3cccc(OC)c3)sc2C)cc1 | 15% |
| FC(F)(F)c1ccc2[nH]c(-c3ccc(-c4ccc(CN5CCN(c6ccncc6)CC5)cc4)cc3)nc2c1.O=C(O)C(F)(F)F | 91% |
